In PubChem BioAssay (NCI):
Compounds without any hit were thinned out: in the full panel of roughly 79,000, 15% have a hit. Values without a mark were called inactive. Calls of active or inactive are those of the source. Cut-off read from the data, not from the text of the source: active = growth inhibition above about 70%; inactive = the rest.

Experiments:
[1] = NCI Yeast Anticancer Drug Screen. Data for the rad50 strain (AID 155);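 note: 0% = growth of vehicle-only cultures of the same strain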; conditions: S. cerevisiae rad50 strain growth inhibition, active compounds read high
How it was run: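 Readout: growth inhibition relative to vehicle-treated cultures. Compound exposure was carried out in a genetically defined yeast strain deficient in DNA damage repair.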

[2] = NCI Yeast Anticancer Drug Screen. Data for the mec2-1 strain (AID 157); conditions: S. cerevisiae mec2-1 strain, active compounds read high
How it was run: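 Compounds were applied to mec2-1 yeast cells. Their growth was then compared with that of vehicle-treated cultures to give growth inhibition.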

[3] = NCI Yeast Anticancer Drug Screen. Data for the sgs1 mgt1 strain (AID 161);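 note: 0% = growth of cultures given vehicle only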; conditions: S. cerevisiae sgs1 mgt1 strain, active compounds read high
How it was run: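 Compounds are added to genetically altered yeast, and growth is compared with cultures given vehicle alone to give percent inhibition.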

[4] = NCI Yeast Anticancer Drug Screen. Data for the cln2 rad14 strain (AID 165);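 note: 0% = growth equal to vehicle treated cultures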; conditions: S. cerevisiae cln2 rad14 strain, active compounds read high
How it was run: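 Strain: cln2 rad14 yeast, altered in cell cycle control and DNA damage repair. Read-out: growth inhibition vs vehicle.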

[5] = NCI Yeast Anticancer Drug Screen. Data for the bub3 strain (AID 167); conditions: S. cerevisiae bub3 mutant strain, active compounds read high
How it was run: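 Readout: yeast growth inhibition, expressed relative to vehicle-only wells. The test organism is a mutant strain from a panel with lesions in DNA repair or checkpoint genes.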

[6] = NCI Yeast Anticancer Drug Screen. Data for the mlh1 rad18 strain (AID 175); conditions: S. cerevisiae mlh1 rad18 strain growth inhibition, active compounds read high
How it was run: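 A repair-deficient yeast strain is exposed to test compound, and growth is scored relative to vehicle-treated controls.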

[7] = at 5.0 µM (retest, dose inferred, filed as 0.5)
[8] = at 50.0 µM (retest, dose inferred, filed as 5.0)

Compound | growth inhibition [1, 7] | growth inhibition [1, 8] | growth inhibition ([1]; at 50.0 µM) | growth inhibition [2, 7] | growth inhibition [2, 8] | growth inhibition ([2]; at 50.0 µM) | growth inhibition [3, 7] | growth inhibition [3, 8] | growth inhibition ([3]; at 50.0 µM) | growth inhibition [4, 7] | growth inhibition [4, 8] | growth inhibition ([4]; at 50.0 µM) | growth inhibition [5, 7] | growth inhibition [5, 8] | growth inhibition ([5]; at 50.0 µM) | growth inhibition [6, 7] | growth inhibition [6, 8] | growth inhibition ([6]; at 50.0 µM)
Cc1ccc(S(=O)(=O)N/N=C(\C=C\c2ccccc2)c2ccccc2)cc1 | -1% | 32% | 59.1% | 5% | 57% | 63.9% | 24% | 47% | 59.5% | -19% | 16% | 44.4% | 15% | 49% | 41.1% | 20% | 70% (active) | 37.1%
COc1ccc2c(c1)[n+]([O-])c(-c1ccc(Cl)cc1)c(N)[n+]2[O-] | 33% | 98% (active) | 99.2% (active) | 29% | 98% (active) | 99.3% (active) | 39% | 99% (active) | 99.3% (active) | 46% | 95% (active) | 98.8% (active) | 80% (active) | 99% (active) | 99.2% (active) | 79% (active) | 99% (active) | 99% (active)
CN1CCS(=O)(=O)C1=O | 3% | 87% (active) | 90.3% (active) | 2% | 93% (active) | 95.8% (active) | 1% | 75% (active) | 42.8% | 10% | 54% | 86.3% (active) | 5% | 94% (active) | 98% (active) | 1% | 63% | 93.2% (active)
CC(C)(CC(=O)NNc1ccccc1)C(=O)O | 7% | 72% (active) | 57.6% | 4% | 61% | 20.2% | 14% | 60% | 72% (active) | 19% | 82% (active) | 79.2% (active) | 22% | 94% (active) | 89.5% (active) | 32% | 95% (active) | 85.8% (active)
CC1=CC2OC3CC4OC(=O)/C=C/C=C/C(C(C)O)OCC(=O)C(C)CC(=O)OCC2(CC1)C4(C)C31CO1 (configuration not stated) | 28% | 98% (active) | 90.8% (active) | 26% | 99% (active) | 94% (active) | 31% | 98% (active) | 91.8% (active) | 72% (active) | 99% (active) | 91.3% (active) | 60% | 99% (active) | 91.8% (active) | 65% | 99% (active) | 91.3% (active)
CC(C)(C)C1=NN=C2c3ccccc3C(=O)C21 (configuration not stated) | 0% | 57% | 68.2% | -3% | 44% | 9.45% | -1% | 60% | 53.2% | -12% | 14% | 58.9% | 19% | 87% (active) | 78.7% (active) | -3% | 44% | 60.7%
COc1ccc(-c2n[nH]c(C(F)(F)F)c2N=NN(C)C)cc1OC | 97% (active) | 98% (active) | 98.9% (active) | 99% (active) | 99% (active) | 99.5% (active) | 99% (active) | 99% (active) | 99.4% (active) | 99% (active) | 99% (active) | 99.4% (active) | 99% (active) | 99% (active) | 99.4% (active) | 99% (active) | 99% (active) | 99.6% (active)
O=C1C=CC(=O)c2c1cc1ccccc1c2O | 19% | 97% (active) | 4.45% | 15% | 99% (active) | -10.8% | 6% | 98% (active) | 1.4% | 6% | 44% | 27.4% | 22% | 96% (active) | -5.75% | 19% | 97% (active) | 30.6%
Nc1cc(=O)[nH]c(=S)[nH]1.[Pd] | 0% | -4% | 20% | 4% | 5% | 18.6% | 5% | 6% | 13.3% | 0% | 36% | 71% (active) | 3% | 13% | -4.45% | 0% | -4% | 35.6%
